Assay outcomes as filed in PubChem.
ELG1 genotoxic: induces genotoxicity in HEK293T cells with luciferase-tagged ELG1 | HEK293T ELG1-luciferase reporter, luminescence, 16 h | Potency, µM (series often up to 46 µM), hits mostly activators | actives 1.3% (n = 330,000); note: nearly all actives have a fitted effect of over 60% in size
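Step 1: seed 2,000 HEK293T ELG1-luciferase cells per well. Step 2: add compound or DMSO, incubate 16 hr at 37 °C. Step 3: ONE-Glo, 30 min at room temperature, read luminescence.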
Rab9 promoter act: activators of Rab9 promoter | Huh7 Rab9 promoter-luciferase reporter, luminescence, 24 h | Potency, µM (series often up to 9.22 µM), actives largely listed as activators | actives 2.8% (n = 320,000) | AID 485297; note: nearly all actives have a fitted effect of over 60% in size
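Promoter activation is measured as luciferase luminescence in Huh7 cells stably transfected with a Rab9 promoter–luciferase construct, following 24 h compound exposure at 37 °C and 10 min reagent incubation at ambient temperature.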
p53 reactivator: restores transcriptional activity of mutant p53 | actives 0.063% (n = 320,000) | Potency, µM (series often up to 92.2 µM), most hits filed as activators | H1299 p53-A138V BP100-luciferase reporter, luminescence, 24 h; note: nearly all actives have a fitted effect of over 45% in size
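H1299 (p53-null), stable ts p53-A138V + BP100-Luc; 1000 cells/well, Opti-MEM/10% FBS; cpd 4 pt, 1:5; 24 h, 37 deg C, 5% CO2; detection reagent 10 min RT; luminescence.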
NPC1 promoter act: activates the NPC1 promoter; Huh7 NPC1 promoter luciferase reporter, 24 h; Potency, µM (series often up to 9.22 µM), hits mostly activators; actives 2.4% (n = 320,000); note: nearly all actives have a fitted effect of over 60% in size
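Compounds in DMSO were transferred onto Huh7 NPC1-luciferase reporter cells pre-incubated 2 h; after 24 h at 37 °C, Amplite reagent was dispensed and luminescence recorded 10 min later.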
SMN2 splice up: increases expression of the SMN2 splice variant; actives 2.8% (n = 210,000); Potency, µM (top dose mostly 46.1 µM), actives largely listed as activators; AID 1458; HEK293 SMN2-luciferase splicing reporter, luminescence, 30-36 h; note: nearly all actives have a fitted effect of over 55% in size
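HEK293 cells carry an SMN2 […]–luciferase reporter in which exon 7 inclusion puts luciferase in frame. Cells were plated 10-12 h before compound addition, then incubated 30-36 h at 37C. ONE-Glo luminescence was read; sodium butyrate at 4.5 mM final served as control.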
FLuc modulator: inhibits or activates purified firefly luciferase, miR-21 counter-screen; AID 588342; purified FLuc, Km substrates, luminescence inhibition; P08659; actives 6.9% (n = 360,000); Potency, µM (series often up to 57.5 µM), usual class: inhibitors; note: nearly all actives have a fitted effect of over 55% in size
Target sequence (P08659 whole entry, looked up): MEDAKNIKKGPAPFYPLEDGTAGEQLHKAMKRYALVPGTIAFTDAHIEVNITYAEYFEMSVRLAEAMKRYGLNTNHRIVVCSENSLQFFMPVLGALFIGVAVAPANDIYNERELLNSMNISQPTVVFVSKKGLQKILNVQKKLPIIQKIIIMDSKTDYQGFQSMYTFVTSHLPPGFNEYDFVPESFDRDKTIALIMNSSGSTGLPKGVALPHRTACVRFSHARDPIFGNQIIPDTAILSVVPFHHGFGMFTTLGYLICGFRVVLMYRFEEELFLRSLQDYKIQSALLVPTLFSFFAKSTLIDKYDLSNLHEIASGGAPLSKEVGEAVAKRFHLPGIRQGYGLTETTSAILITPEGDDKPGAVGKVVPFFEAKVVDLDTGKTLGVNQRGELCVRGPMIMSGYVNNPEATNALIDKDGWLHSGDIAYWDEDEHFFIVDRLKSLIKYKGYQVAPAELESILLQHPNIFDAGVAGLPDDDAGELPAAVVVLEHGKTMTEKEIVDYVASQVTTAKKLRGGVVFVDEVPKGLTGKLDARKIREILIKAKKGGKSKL
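Biochemical qHTS of compounds, final roughly 60 µM downward over six points, against 10 nM purified firefly luciferase using Km concentrations of substrates (10 uM D-luciferin, 10 uM ATP) in Tris acetate pH 7.5 buffer; luminescence output.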
Large screens that a line does not name were inactive. Most compounds without a hit are left out; they make up all but 7.4% or so of the library. Calls come from the whole dose curve; as a rule, active = well fitted curve in the direction sought with a large enough effect; inconclusive = small, poorly fitted or top-dose-only effect, or another doubt; inactive = no such curve, though single readings can be large; an effect the other way counts as inactive or inconclusive.

O=C(/C=C/c1c(F)cccc1Cl)Nc1ncccn1	ELG1 genotoxic inconclusive, Rab9 promoter act 2.5µM, p53 reactivator inconclusive, NPC1 promoter act 2.8µM, SMN2 splice up 14µM, FLuc modulator 15µM
O=C1OC(c2ccc3c(c2)OCO3)N(C(=O)c2ccc(Cl)c(Cl)c2)c2ccccc21 (centres undefined)	ELG1 genotoxic inconclusive, Rab9 promoter act 3.2µM, p53 reactivator inconclusive, NPC1 promoter act inconclusive, SMN2 splice up 13µM
CC(=O)Nc1cccc(NC(=O)c2ccco2)c1	none
CCCCn1nc(NC(=O)c2cccs2)c2cc3ccccc3nc21	FLuc modulator 23.9µM (no result: SMN2 splice up)
Cc1ccc(C=Nc2ccc(N(C)C)cc2)o1	ELG1 genotoxic 21µM, p53 reactivator inconclusive, FLuc modulator 0.27µM
CC(/C=C1\SC(=S)N(CCCC(=O)Nc2ccc(C(=O)O)cc2)C1=O)=C\c1ccccc1	FLuc modulator 13.5µM
Cc1ccc(S(=O)(=O)NC(=O)Nc2cc(C(C)(C)C)on2)cc1	none (no result: SMN2 splice up)
C/C(=N\Nc1cccc2cccnc12)c1ccc(N)cc1	ELG1 genotoxic inconclusive, Rab9 promoter act 2.24µM, NPC1 promoter act 2.82µM, SMN2 splice up 11.2µM, FLuc modulator 4.26µM
Nc1cccc(N)c1	none (no result: ELG1 genotoxic, Rab9 promoter act, p53 reactivator, NPC1 promoter act, FLuc modulator)
COc1ccc([N+](=O)[O-])cc1NCC(=O)Nc1cccc(S(=O)(=O)N2CCCC2)c1	none (no result: SMN2 splice up)
C[C@]12C=CC(=O)C=C1CC[C@@H]1C2[C@@H](O)C[C@@]2(C)C1CC[C@]2(O)C(=O)COC(=O)CCC(=O)O (some centres undefined)	none (no result: SMN2 splice up)
CC(C)c1ccc2nc(NC(=O)C3CC3)sc2c1	ELG1 genotoxic inconclusive, Rab9 promoter act 1.58µM, p53 reactivator inconclusive, NPC1 promoter act 1.58µM, FLuc modulator 7.57µM (no result: SMN2 splice up)
CCc1ccc2occ(CC(=O)Nc3c(C(=O)c4ccc(C)cc4)oc4ccccc34)c2c1	none (no result: ELG1 genotoxic, Rab9 promoter act, p53 reactivator, NPC1 promoter act)
Cc1cc(N2CCOCC2)n2ncc(-c3ccc(Cl)cc3)c2n1	ELG1 genotoxic inconclusive, Rab9 promoter act 0.63µM, p53 reactivator inconclusive, NPC1 promoter act 2.2µM, FLuc modulator 0.6µM (no result: SMN2 splice up)
Cc1ccccc1NC(=O)COc1ccc2c(c1)OC(C)(C)CC2=O	Rab9 promoter act inconclusive, NPC1 promoter act inconclusive, FLuc modulator 23.9µM (no result: SMN2 splice up)
CCN(CC)Cc1ccc(Nc2ccnc3cc(Cl)ccc23)cc1O	none (no result: ELG1 genotoxic, Rab9 promoter act, p53 reactivator, NPC1 promoter act, FLuc modulator)
O=[N+]([O-])c1cc(C(F)(F)F)ccc1NCCOc1ccccc1	ELG1 genotoxic inconclusive, Rab9 promoter act inconclusive, p53 reactivator inconclusive, NPC1 promoter act inconclusive, SMN2 splice up inconclusive, FLuc modulator 13µM
CCOC(=O)c1cnc2c(Cl)c(Cl)ccc2c1Nc1ccc(N(C)C)cc1	none (no result: ELG1 genotoxic, Rab9 promoter act, p53 reactivator, NPC1 promoter act)
c1ccc(-c2cc(-c3ccccc3)on2)cc1	ELG1 genotoxic 5.8µM, Rab9 promoter act 1.4µM, NPC1 promoter act 1.4µM, FLuc modulator 0.76µM (no result: SMN2 splice up)
O=C(Nc1cccs1)NC1CCCC1	none
COC(=O)c1ccc2nc(Nc3nc4ccc(F)cc4s3)sc2c1	ELG1 genotoxic inconclusive, FLuc modulator 4.78µM
O=C(O)c1ccc(-c2nc3scc(-c4ccccc4)c3c(=O)[nH]2)cc1	FLuc modulator 9.5µM (no result: SMN2 splice up)
CCOc1ccc(C(=O)NC(Cc2ccccc2)C(=O)OC)cc1 (centres undefined)	Rab9 promoter act inconclusive, FLuc modulator 4.8µM
CCc1ccc(NC(=O)C(=O)NCC2CCCO2)cc1 (centres undefined)	Rab9 promoter act 1.4µM, NPC1 promoter act 3.5µM, SMN2 splice up 11µM, FLuc modulator inconclusive
Clc1ccc(C2=NNC(=NCc3ccccc3)SC2)cc1	Rab9 promoter act inconclusive, NPC1 promoter act inconclusive, FLuc modulator 16.9µM
CCOc1ccc(N2C(=O)c3ccccc3NC2(C)CC)cc1 (centres undefined)	ELG1 genotoxic inconclusive, Rab9 promoter act 3.5µM, p53 reactivator inconclusive, NPC1 promoter act inconclusive (no result: SMN2 splice up, FLuc modulator)
Cc1ccc2nc(NC(=O)CCCC(=O)O)sc2c1	FLuc modulator 5.36µM
O=C(Cc1cccs1)N/N=C/c1ccccn1	none (no result: SMN2 splice up)
Cc1cc(C)n(-c2cc(C(C)(C)C)nc3c(-c4ccccc4)cnn23)n1	ELG1 genotoxic inconclusive, Rab9 promoter act 2.8µM, p53 reactivator inconclusive, NPC1 promoter act 2.5µM, FLuc modulator 1.9µM (no result: SMN2 splice up)
O=C(/C=C/c1c(F)cccc1Cl)Nc1ccc(S(=O)(=O)Nc2ncccn2)cc1	FLuc modulator inconclusive (no result: SMN2 splice up)
COc1ccccc1NC(=O)C1=C(C)Nc2nc(SCc3ccccc3F)nn2C1c1cccs1 (centres undefined)	none (no result: ELG1 genotoxic, Rab9 promoter act, p53 reactivator, NPC1 promoter act)
COc1ccc(C(=O)Nn2c(SCC(=O)N3CCC(C)CC3)nc3ccccc3c2=O)cc1	ELG1 genotoxic inconclusive, NPC1 promoter act 0.398µM, FLuc modulator 0.675µM (no result: Rab9 promoter act)
Brc1ccc(C=Nc2ccc3c(c2)OCCOCCOCCO3)s1	FLuc modulator 11µM
CCCn1c(O)c(C=Nc2ccccc2)sc1=S	ELG1 genotoxic inconclusive, Rab9 promoter act inconclusive, FLuc modulator 21µM (no result: SMN2 splice up)
O=C(c1ccc(-c2ccccc2)cc1)N1CCC(C(=O)N2CCCC2)CC1	SMN2 splice up inconclusive
Cc1cc(OCC(=O)Nc2cccc(S(=O)(=O)NC3=NCCCCC3)c2)ccc1Cl	FLuc modulator 17µM
Cc1nnc(SCC(=O)Nc2sccc2C(N)=O)s1	none (no result: SMN2 splice up)
Cc1ccc2nc(N/C(=N/S(=O)(=O)c3ccc(F)cc3F)c3ccccc3)sc2c1	FLuc modulator inconclusive (no result: SMN2 splice up)
O=C(CSc1n[nH]c(-c2ccccc2O)n1)N1CCOCC1	FLuc modulator 19µM
O=C(/C=C/c1nc2ccccc2s1)N1CCCCCC1	ELG1 genotoxic inconclusive, Rab9 promoter act 2µM, p53 reactivator inconclusive, NPC1 promoter act 3.2µM, FLuc modulator 15µM (no result: SMN2 splice up)
